From the supplement of paper PMC11732987, “Enantioselective OTUD7B fragment discovery through chemoproteomics screening and high-throughput optimisation” (Communications Chemistry, 2025)

Experiments:
Assay in all cases: log2 ratio of Biotin-Ahx-Ub-VS probe labelling (fragment/DMSO); higher = less target engagement (more negative = stronger competition), active = hit call of the paper (q ≤ 0.05, log2 ratio ≤ -1)
Conditions in all cases: compound concentration: 200 uM; treatment time: 3 h
USP34 = USP34 (UniProt Q70CQ2)
Procedure, shortened: (§1)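 Global-median-normalised Spectronaut label-free quantities were compared by unpaired t-test, and values are average log2 ratios of fragment over vehicle. Only proteins with ≥2 unique peptides were used. HEK293T lysate (495 µg per sample) was treated in triplicate with fragment at 200 µM or vehicle for 3 h and then with Biotin-Ahx-Ub-VS at 0.5 µM final for 1 h. Labelled DUBs were then NeutrAvidin-enriched, digested with LysC and trypsin, and run by diaPASEF LC-MS/MS.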

USP36 = molecular target: T1, USP36 (UniProt Q9P275)
T1 sequence (whole entry): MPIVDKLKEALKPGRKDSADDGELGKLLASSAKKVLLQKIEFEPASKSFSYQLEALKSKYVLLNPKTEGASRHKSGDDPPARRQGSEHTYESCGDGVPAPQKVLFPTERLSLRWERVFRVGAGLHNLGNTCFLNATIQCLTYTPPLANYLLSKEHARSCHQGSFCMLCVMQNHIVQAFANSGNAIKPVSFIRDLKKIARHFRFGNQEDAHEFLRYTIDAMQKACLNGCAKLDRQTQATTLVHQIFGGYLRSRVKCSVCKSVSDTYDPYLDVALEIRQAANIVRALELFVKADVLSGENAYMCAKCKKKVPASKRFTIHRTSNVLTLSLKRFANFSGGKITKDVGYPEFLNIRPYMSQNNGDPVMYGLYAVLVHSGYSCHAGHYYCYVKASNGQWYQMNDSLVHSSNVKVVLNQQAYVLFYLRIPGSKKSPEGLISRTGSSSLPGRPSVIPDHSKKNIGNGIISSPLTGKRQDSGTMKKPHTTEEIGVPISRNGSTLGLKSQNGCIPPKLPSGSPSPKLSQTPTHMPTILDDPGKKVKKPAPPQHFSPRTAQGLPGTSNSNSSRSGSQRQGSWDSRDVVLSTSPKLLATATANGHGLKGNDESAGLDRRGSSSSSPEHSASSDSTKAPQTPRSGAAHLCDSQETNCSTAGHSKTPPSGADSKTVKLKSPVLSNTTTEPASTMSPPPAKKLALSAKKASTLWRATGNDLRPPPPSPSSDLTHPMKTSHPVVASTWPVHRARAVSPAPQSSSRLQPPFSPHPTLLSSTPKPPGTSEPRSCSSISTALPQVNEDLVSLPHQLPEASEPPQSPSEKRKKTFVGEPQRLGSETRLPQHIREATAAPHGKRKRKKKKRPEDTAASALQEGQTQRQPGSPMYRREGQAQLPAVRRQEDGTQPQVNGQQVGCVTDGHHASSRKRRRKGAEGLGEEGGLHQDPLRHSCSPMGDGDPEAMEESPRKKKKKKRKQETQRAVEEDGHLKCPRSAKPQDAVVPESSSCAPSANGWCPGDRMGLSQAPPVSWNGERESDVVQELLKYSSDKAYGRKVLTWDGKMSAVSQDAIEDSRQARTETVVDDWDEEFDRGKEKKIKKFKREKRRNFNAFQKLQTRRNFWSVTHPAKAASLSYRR
Procedure, shortened: as §1

USP38 = molecular target: T2, USP38 (UniProt Q8NB14)
T2 sequence (whole entry): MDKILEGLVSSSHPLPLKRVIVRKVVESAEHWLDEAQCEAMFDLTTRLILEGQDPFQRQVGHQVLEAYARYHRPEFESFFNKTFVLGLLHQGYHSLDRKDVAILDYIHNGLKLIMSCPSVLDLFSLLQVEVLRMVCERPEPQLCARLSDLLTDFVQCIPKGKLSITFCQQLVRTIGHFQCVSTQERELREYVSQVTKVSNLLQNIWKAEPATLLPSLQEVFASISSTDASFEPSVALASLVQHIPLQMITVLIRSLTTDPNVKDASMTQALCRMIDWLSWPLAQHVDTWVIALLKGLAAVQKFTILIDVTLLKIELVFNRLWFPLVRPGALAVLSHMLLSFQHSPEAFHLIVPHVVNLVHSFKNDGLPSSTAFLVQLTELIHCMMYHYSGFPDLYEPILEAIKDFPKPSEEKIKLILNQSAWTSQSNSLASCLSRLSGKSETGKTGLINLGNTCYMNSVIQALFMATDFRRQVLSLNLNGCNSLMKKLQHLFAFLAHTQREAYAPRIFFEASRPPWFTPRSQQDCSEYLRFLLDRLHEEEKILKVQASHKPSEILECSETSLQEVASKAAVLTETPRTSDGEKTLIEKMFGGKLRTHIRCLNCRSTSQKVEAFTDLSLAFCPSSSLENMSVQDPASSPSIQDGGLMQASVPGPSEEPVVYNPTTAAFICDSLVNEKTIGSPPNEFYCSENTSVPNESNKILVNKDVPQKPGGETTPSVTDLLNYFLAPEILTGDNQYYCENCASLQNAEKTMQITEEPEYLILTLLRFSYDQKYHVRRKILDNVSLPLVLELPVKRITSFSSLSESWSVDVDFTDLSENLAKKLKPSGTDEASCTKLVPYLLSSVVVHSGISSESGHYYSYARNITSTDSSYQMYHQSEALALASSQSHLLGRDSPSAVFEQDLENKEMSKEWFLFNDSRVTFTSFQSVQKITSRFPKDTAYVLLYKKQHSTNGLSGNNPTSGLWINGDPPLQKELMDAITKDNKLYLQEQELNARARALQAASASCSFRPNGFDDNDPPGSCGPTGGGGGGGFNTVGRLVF
Procedure, shortened: as §1

USP39 = molecular target: T3, USP39 (UniProt Q53GS9)
T3 sequence (whole entry): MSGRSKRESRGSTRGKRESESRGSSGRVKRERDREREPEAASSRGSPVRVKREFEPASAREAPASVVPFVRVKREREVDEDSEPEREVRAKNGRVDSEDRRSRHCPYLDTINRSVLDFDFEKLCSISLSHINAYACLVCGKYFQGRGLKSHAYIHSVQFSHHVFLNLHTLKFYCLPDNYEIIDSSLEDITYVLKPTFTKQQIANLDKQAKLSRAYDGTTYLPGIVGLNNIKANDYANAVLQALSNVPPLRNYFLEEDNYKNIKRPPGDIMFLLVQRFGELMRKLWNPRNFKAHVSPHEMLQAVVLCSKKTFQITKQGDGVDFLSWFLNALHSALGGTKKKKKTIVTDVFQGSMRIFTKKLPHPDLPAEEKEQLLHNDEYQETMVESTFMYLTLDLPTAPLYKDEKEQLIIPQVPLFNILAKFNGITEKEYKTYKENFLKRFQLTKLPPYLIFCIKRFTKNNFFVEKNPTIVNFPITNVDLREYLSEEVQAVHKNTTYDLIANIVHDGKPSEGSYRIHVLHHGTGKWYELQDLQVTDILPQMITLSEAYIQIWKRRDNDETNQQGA
Procedure, shortened: as §1

USP4 = molecular target: T4, USP4 (UniProt Q13107)
T4 sequence (whole entry): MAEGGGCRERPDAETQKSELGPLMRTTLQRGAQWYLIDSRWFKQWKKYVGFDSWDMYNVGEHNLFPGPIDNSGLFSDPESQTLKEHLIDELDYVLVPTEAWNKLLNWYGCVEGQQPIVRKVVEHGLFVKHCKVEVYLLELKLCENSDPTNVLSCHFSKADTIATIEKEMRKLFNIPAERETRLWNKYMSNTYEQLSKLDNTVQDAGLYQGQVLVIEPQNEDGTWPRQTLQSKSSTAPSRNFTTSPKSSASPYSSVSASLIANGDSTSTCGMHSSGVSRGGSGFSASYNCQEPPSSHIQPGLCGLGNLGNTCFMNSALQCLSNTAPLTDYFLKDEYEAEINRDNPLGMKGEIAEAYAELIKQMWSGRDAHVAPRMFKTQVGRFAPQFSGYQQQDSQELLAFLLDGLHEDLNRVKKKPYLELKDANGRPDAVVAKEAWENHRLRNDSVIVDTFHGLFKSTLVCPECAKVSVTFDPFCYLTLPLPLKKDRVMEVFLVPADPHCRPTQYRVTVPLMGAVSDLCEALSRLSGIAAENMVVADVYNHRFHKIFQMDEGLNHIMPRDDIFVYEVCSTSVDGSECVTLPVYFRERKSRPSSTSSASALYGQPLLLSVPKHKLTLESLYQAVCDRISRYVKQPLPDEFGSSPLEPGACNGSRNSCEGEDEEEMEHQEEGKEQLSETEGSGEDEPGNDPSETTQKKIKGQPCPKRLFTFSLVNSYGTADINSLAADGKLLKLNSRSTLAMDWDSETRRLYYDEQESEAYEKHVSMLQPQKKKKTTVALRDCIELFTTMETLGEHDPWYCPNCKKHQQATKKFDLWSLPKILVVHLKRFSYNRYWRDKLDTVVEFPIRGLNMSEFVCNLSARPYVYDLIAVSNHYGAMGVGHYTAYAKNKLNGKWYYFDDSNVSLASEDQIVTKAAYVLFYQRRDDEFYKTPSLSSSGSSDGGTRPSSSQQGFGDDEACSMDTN
Procedure, shortened: as §1

Measured: log2 ratio of Biotin-Ahx-Ub-VS probe labelling

Chain of USP34 (Q70CQ2 whole entry, the tested form may be a part): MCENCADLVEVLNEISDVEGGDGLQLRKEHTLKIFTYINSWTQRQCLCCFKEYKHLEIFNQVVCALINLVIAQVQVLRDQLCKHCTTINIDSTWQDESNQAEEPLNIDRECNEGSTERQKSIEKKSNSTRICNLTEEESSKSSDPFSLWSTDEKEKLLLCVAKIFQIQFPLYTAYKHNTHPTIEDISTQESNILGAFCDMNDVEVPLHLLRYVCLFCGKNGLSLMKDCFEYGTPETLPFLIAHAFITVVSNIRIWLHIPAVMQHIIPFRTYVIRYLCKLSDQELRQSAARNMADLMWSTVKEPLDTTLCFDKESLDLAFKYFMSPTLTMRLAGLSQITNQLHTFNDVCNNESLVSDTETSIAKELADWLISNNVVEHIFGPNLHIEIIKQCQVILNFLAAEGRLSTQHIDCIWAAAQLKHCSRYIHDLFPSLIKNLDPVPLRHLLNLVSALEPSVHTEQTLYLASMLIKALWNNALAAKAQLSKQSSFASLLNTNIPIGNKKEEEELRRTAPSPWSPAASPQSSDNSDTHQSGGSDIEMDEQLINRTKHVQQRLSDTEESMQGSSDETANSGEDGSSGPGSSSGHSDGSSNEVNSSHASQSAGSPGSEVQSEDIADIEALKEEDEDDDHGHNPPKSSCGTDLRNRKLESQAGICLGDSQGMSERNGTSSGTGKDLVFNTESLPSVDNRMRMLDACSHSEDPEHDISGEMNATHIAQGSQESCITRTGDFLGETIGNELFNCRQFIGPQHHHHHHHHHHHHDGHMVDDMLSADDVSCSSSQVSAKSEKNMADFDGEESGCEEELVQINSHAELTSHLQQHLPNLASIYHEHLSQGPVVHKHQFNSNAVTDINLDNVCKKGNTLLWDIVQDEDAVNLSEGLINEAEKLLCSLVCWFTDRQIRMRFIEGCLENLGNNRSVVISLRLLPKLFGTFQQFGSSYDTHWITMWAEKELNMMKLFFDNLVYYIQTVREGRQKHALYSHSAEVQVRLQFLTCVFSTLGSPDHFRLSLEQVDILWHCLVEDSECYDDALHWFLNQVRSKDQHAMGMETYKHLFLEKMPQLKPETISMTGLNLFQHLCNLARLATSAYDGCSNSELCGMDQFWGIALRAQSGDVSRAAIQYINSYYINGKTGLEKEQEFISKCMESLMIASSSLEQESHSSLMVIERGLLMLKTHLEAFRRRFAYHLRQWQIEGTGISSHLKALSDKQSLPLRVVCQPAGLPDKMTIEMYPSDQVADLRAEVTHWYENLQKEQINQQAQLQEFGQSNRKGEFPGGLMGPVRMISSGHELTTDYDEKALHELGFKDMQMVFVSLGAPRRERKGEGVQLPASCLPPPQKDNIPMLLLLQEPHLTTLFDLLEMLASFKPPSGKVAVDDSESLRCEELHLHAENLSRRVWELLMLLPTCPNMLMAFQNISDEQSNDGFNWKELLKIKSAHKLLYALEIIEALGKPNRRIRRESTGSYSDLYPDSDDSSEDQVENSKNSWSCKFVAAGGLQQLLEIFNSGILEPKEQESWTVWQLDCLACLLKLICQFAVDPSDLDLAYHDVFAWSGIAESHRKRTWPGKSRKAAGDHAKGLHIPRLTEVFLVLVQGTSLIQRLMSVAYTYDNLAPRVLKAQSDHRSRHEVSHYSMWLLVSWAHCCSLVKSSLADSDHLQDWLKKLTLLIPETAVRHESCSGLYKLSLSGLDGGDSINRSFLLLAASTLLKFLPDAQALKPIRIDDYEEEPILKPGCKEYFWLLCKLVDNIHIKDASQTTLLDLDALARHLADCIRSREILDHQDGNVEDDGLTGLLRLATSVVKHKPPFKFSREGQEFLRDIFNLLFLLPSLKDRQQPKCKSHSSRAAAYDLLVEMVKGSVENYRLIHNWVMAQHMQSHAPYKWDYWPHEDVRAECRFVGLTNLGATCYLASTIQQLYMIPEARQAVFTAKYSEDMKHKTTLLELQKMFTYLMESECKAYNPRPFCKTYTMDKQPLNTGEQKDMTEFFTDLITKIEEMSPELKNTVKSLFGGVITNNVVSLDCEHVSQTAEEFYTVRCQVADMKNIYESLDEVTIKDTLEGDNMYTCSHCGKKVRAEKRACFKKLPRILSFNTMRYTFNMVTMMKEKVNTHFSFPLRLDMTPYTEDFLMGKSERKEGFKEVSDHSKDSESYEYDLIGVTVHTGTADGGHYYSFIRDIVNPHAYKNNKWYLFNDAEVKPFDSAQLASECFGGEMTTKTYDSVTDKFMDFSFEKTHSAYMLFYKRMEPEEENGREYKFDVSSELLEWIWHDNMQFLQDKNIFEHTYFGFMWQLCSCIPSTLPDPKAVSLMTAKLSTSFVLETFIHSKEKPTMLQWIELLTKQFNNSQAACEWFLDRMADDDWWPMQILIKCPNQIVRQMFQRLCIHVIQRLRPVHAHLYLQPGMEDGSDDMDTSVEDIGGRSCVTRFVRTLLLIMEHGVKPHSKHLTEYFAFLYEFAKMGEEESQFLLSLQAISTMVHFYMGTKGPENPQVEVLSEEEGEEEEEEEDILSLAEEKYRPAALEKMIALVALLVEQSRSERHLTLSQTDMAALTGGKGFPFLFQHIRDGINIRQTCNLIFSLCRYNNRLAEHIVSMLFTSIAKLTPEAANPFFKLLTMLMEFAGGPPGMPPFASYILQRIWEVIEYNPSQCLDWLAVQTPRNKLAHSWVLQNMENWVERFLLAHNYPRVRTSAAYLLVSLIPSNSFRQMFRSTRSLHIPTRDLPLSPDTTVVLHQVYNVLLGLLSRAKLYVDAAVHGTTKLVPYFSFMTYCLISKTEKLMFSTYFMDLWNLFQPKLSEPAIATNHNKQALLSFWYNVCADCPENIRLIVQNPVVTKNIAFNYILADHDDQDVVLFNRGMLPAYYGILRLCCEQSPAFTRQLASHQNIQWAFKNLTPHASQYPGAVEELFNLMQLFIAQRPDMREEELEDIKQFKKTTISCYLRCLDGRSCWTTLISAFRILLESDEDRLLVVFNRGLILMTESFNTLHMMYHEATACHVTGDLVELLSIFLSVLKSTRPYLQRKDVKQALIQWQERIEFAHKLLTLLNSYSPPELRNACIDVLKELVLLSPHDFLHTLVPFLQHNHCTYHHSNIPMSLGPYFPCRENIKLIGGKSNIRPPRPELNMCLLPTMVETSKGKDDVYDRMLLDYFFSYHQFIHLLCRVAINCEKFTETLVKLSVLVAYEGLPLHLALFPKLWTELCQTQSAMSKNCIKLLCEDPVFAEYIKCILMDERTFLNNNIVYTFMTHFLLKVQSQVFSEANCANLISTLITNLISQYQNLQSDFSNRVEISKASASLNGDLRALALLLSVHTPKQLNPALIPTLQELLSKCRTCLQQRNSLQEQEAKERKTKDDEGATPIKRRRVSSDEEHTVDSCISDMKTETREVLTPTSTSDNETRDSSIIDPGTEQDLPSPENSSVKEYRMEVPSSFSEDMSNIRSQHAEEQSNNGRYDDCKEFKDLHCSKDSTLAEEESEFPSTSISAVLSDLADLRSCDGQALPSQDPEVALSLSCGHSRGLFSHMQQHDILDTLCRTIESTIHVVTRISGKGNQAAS

O=C(CCl)N(C1CCCC1)C1CCS(=O)(=O)C1 (stereo not given)
inactive: USP34 -0.0865 | USP36 -0.298 | USP38 -0.0626 | USP39 0.151 | USP4 0.0894
